Activation data for 100 molecules are collected here from PubChem BioAssay AID1276 (Columbia University Molecular Screening Center, 2008).

The campaign covered roughly 190,000 compounds. About 2,000 (1.1%) were called active. The entries come from a sample that favours actives as a whole. A number with no mark means an inactive call.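 Rule for the calls: active = activation above a set limit, based on mean plus 3 SD of controls (cut at about 140% in these data); inconclusive = one replicate above the limit, the other below; inactive = the rest.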

The experiment in a line: APP 5'UTR reporter signal increase – luciferase, SH-SY5Y cells, primary screen (AID 1276). Particulars: SH-SY5Y APP 5'UTR luciferase reporter, luminescence; at 2 µM; stronger effect = higher value; zero percent = DMSO vehicle wells. (In general: A reporter such as luciferase makes a cellular process visible.)
Regarding `COc1ccc(-c2[nH]nc(-c3ccccc3)c2-c2nc3ccccc3[nH]2)cc1`, the activation was -4.36%. In the case of `CCc1ccc(NC2Nc3cc(C)nn3S2)cc1` (stereo not given) it was 166% (active); in that of `C/C(=C\C(=O)c1ccccc1)Nc1cccc(O)c1`, 33.4%.

For the molecule `Cc1ccnc(NC(=O)c2ccoc2C)c1`, the activation is 33.5%. `Cc1ccc(NC(=O)c2csc3c2CCCC3)cc1`: the activation was 232% (active).

For the molecule `Cc1ccc2cc3cc(C(=O)N4CCCCCC4)oc3nc2c1`, the activation was 167% (active).

For the molecule `CCOC(=O)CCCN1CC(O)=C(c2nc3ccccc3s2)C1=N`, the activation is -7.28%. Next, `O=C(CCC1CCCN(C(=O)Cc2ccc(F)cc2)C1)N1CCN(c2ccccn2)CC1` (stereo not given): 10.5%; `COC(=O)c1ccc(/C=N/N2C(C)CCCC2C)cc1` (stereo not given): 53%; `O=C(O)c1ccc(N/N=C/c2cn(-c3ccccc3)nc2-c2cccs2)cc1`: 140% (active). Next, `CCOC(=O)CN/C=C(\C#N)c1ccc(F)cc1`: 29.2%; `OCCNc1nc2ccccc2[nH]1`: 16.1%. Next, `COc1ccc(/C=N/N=C/c2c[nH]c(=O)c(C#N)c2Nc2ccccc2)cc1`: -8.9%; `NC1=NC(=O)C(Cc2cccc(Cl)c2)S1` (stereo not given): 11.8%; `O=C(Nc1ccc2oc(-c3ccccc3F)nc2c1)c1ccco1`: 146% (active). As for `O=C(CSc1ccccc1)Nc1ccc(NC(=O)c2ccco2)cc1`, the activation was 6.16%.

With `N/C(=N\OC(=O)c1ccc([N+](=O)[O-])cc1)c1ccccn1`, the activation was 149% (active). Next, `COc1cc(OC)c(-n2cc(-c3ccc(Cl)cc3)[nH]c2=O)cc1Cl`: -7.27%; `O=C(NC1CCCC1)c1ccc(Br)s1`: -4.11%; `O=C(Nc1nc2ccccc2s1)c1ccc2c(c1)OCO2`: 183% (active).

As for `O=C(N/N=C/c1ccc(Cl)cc1)c1nc2ccc([N+](=O)[O-])cc2c(=O)[nH]1`, the activation was 5.49%. In the case of `O=C(Nc1ccc2nccnc2c1)c1ccco1` it was 39.6%; in that of `Cc1ccc(-c2cc(N)on2)cc1`, -4.88%; in that of `COC(=O)c1ccc(NC(=O)c2ccco2)cc1`, 120%. In the case of `O=C(Nc1ccccc1)Nc1nc2ccccc2s1` it was 212% (active). As to `O=S(=O)(Nc1ccccn1)c1cccc(S(=O)(=O)c2ccc(Cl)cc2)c1`, the activation is 8.9%. In the case of `Cc1cccc(N(CC(=O)Nc2ccc(-c3nc4ccc(C)cc4s3)cc2)S(C)(=O)=O)c1` it was 104%. Turning to `Cc1ccc(-c2csc(NNC(=O)c3ccccc3)n2)cc1`, the activation was 3.5%. Take `O=C(Nc1ccc2c(c1)CCC2)c1ccc(Br)s1`: the activation is 208% (active). In the case of `Cc1ccc(N=Cc2c(O)n(-c3nccs3)c(=O)c3ccccc23)c(C)c1` it was 11.8%; in that of `O=C(O)c1ccc2c(c1)C(=O)N(NC(=O)c1ccc(O)cc1)C2=O`, -2.99%; in that of `O=C(NNc1ncnc2c1cnn2-c1ccccc1)c1ccco1`, 6%. As for `O=C(Nc1ccc(Cl)cn1)c1ccc2c(c1)OCCO2`, the activation was 199% (active). Next, `Cc1ccc(-n2c(C)cc(C(=O)CN3C(=O)C(=O)N(C4CCCC4)C3=O)c2C)cc1`: -9.76%; `O=C(NNC(=S)NCCCN1CCOCC1)c1ccncc1`: 1.62%.

As to `Cc1nc2ccccc2nc(=O)c1NNc1ccc([N+](=O)[O-])cc1`, the activation was -4.38%. Next, `COc1ccc(OC)c(Nc2nc(-c3ccc(O)c(O)c3)cs2)c1`: -40.2%; `COc1cc([N+](=O)[O-])ccc1NC(=S)N1CCN(c2ccccn2)CC1`: -4.93%; `CC(C)C(=O)Nc1cccc(C(=O)Nc2ccc3c(c2)OCO3)c1`: 138% (active). Next, `CCN1CCC2(CCN(Cc3cn[nH]c3-c3ccc(OC)c(F)c3)C2)C1` (stereo not given): -14.3%; `O=C(NCc1nnc(SCC(=O)N2CCCc3ccccc32)o1)c1ccccc1F`: -9.96%; `O=C(NNC(=O)c1cc2c(s1)CCCC2)c1ccccc1`: 43.3%. Next, `O=C(Nc1cccc(S(=O)(=O)Nc2ccc(Cl)cc2)c1)c1ccc2c(c1)OCCO2`: -20.6%; `CNc1nc(Nc2ccc(C)c(Cl)c2)nc(N)c1[N+](=O)[O-]`: 153% (active); `O=C(COC(=O)c1ccccc1F)Nc1cc(S(=O)(=O)N2CCOCC2)ccc1N1CCCC1`: 6.91%. `COc1ccc(-n2nnnc2-c2nc3ccccc3s2)cc1`: the activation is 237% (active).

For the molecule `CCn1c2ccccc2c2cc(CC(N)=O)ccc21`, the activation was -15%. In the case of `CN(C)CCn1c(=S)[nH]c2ccc(Cl)cc2c1=O` it was -6.45%; in that of `Cc1cc(C)n(CCNCc2c(C(=O)N3C[C@@H](C)O[C@@H](C)C3)nc3ccc(Cl)cn23)n1`, 13.1%; in that of `C/C(=N\Nc1ncc(Cl)cc1Cl)c1cccs1`, 154% (active). Next, `CCOc1ccccc1N1CCN(C(=S)Nc2ccc(S(N)(=O)=O)cc2)CC1`: 11.8%; `O=C(Nc1cccc(Cl)c1)c1cc([N+](=O)[O-])ccc1N1CCN(CCO)CC1`: -1.04%; `COc1cccc2sc(NNC(=O)c3nc4ccccc4s3)nc12`: 7.9%. Consider `Cc1cccc(C)c1OCC(=O)NC(Cc1c[nH]c2ccccc12)C(=O)O` (stereo not given), for which the activation is 10.3%. In the case of `COc1cccc(-c2nc3cc(C)ccc3o2)c1` it was 172% (active); in that of `CCC(=O)Oc1cccc(C(=O)Nc2ccc(-c3nnc(-c4ccco4)o3)cc2)c1`, 92.5%; in that of `COc1ccc(Br)cc1C(=O)NC(=S)Nc1cc(-c2nc3ccccc3[nH]2)ccc1C`, 21.4%. In the case of `c1ccc2sc(NN=C3CCCC3)nc2c1` it was 193% (active); in that of `O=C(c1cc(-c2ccccc2O)on1)N1CCCC1`, 102%. In the case of `COc1cccc(C(=O)Nc2nc3ccc(S(C)(=O)=O)cc3s2)c1` it was 61.6%.

Consider `Cc1cc(CNCc2c(C(=O)N(C)Cc3ccccc3)nc3ccccn23)nn1C`, for which the activation is 7.64%. Next, `CNC(=S)N1N=C(c2ccccc2)CC1c1ccc(Br)cc1` (stereo not given): 16.3%; `c1ccc(-n2ncc3c(N4CCCC4)ncnc32)cc1`: 160% (active).

For the molecule `CCc1nnc(NC(=O)CSc2nc(SC)ns2)s1`, the activation is 542% (active). Next, `COc1cc(/C=N/NC(=O)c2cc(C)n(-c3ccc(F)cc3)c2C)cc(OC)c1O`: 0.41%; `Cn1cnnc1SCC(=O)Nc1ccc(N2CCOCC2)cc1`: 5.51%; `COc1ccc(C)cc1NC(=O)CSc1nc(SC)ns1`: -17.1%.

Consider `COc1ccc(N2C(=O)CC(Sc3n[nH]c(-c4ccc(C)cc4)n3)C2=O)cc1` (stereo not given), for which the activation was 14.7%. As for `O=C(Nc1ccc2c(c1)OCCO2)c1ccc(Cl)c(S(=O)(=O)N2CCCCC2)c1`, the activation was 30.1%. Next, `CCOC(=O)CSc1nnc(-c2ccc([N+](=O)[O-])cc2)o1`: 5.38%; `CCOC(=O)c1ccccc1NC(=O)CSc1nc2ccccc2c(=O)[nH]1`: -2.72%.

In the case of `Cc1cccc(-n2ncc3c(N4CCc5ccccc54)ncnc32)c1`, the activation is 25.5%. In the case of `Nc1ccc(-c2nnc(-c3ccc(-c4ccccc4)cc3)o2)cc1` it was 79.7%; in that of `COc1ccc(OC)c(C(=O)CSc2nnc(-c3cccs3)o2)c1`, -1.75%. Next, `CC(=O)NC(CC(=O)O)c1ccc(F)cc1` (stereo not given): 5.81%. In the case of `O=C(CSc1ccccc1)Nc1ccc(C(=O)Nc2cccc(O)c2)cc1` it was 37.6%; in that of `O=[N+]([O-])c1cccc(Nc2c3ccccc3nc3ccccc23)c1`, -0.09%; in that of `O=C(/C=C/c1ccc(N2CCOCC2)cc1)c1ccccc1`, 140% (active). As to `CSCC[C@H](NC(=O)NC1CCCC1)C(=O)O`, the activation is -20.9%. Next, `COc1ccc(-c2cn3cccnc3n2)cc1`: 35.2%; `O=C(O)Cc1sc(-c2ccc(C(=O)O)cc2)nc1-c1ccccc1`: 19.5%; `CC(O)C(NS(=O)(=O)c1ccc(Cl)cc1)C(=O)OCc1cc([N+](=O)[O-])cc2c1OCOC2` (stereo not given): 22.7%. In the case of `Cn1nnc2cc(C(=O)NCCC3=CCCCC3)ccc21` it was 174% (active); in that of `CC(C)(C)CN1CCNC(=O)C1CC(=O)NC1Cc2ccccc2C1` (stereo not given), -10.9%; in that of `CCN(CC)C(=O)CSc1ncnc2c1cnn2-c1ccccc1`, 15.2%. Next, `CC(C)(C)NS(=O)(=O)c1ccc(NC(=O)NC2CCCCC2)cc1`: -13.3%. `Cc1ccc(NC(=O)c2cc(-c3ccc(C)o3)nc3ccccc23)nc1`: the activation was -0.92%. Take `Fc1ccc2nc(N3CCCCC3)sc2c1`: the activation was 112%.

Take `COc1cc(NC(=O)CN(C)S(=O)(=O)c2ccc3nc(C)sc3c2)cc(OC)c1`: the activation is 17.7%. Next, `N/C(=N\OC(=O)Cc1ccc([N+](=O)[O-])cc1)c1ccccn1`: 60.6%; `O=C(Nc1ccc(Oc2ccccc2)cc1)c1ccco1`: 163% (active); `Cc1ccc(NS(=O)(=O)c2cccs2)cc1S(=O)(=O)N1CCCCCC1`: 13.7%. With `CSCCC(Nc1nc2ccccc2s1)C(=O)O` (stereo not given), the activation was -7.07%. In the case of `O=C1C2C3C=CC(C3)C2C(=O)N1c1ccc(-c2nc3ccccc3c(=O)o2)cc1` (stereo not given), the activation is 3.88%. In the case of `S=C(NCc1ccco1)Nc1ccc2c(c1)OCCO2` it was 18.6%. Next, `Nc1nc(NCCCN2CCOCC2)nc(Nc2ccccc2)c1[N+](=O)[O-]`: -12.2%; `Cc1ccc(NC(=O)CCC(=O)N/N=C/c2ccco2)c(C)c1`: 8.01%. Consider `COc1cccc(C(=O)Nc2ccc(NC(=O)c3ccco3)cn2)c1`, for which the activation is 25.8%.

Regarding `CC(NC(=O)CSc1nc2c(cc1C#N)CN(C)CC2)c1ccccc1` (stereo not given), the activation was 1.35%. Next, `O=C1CCCc2c1nc(-c1cccc(Cl)c1)n2O`: -94.3%.
